# Results filed as inconclusive are left out. A number with no mark means an inactive call. Activity calls are given as the source filed them. Calls come from the whole dose curve; tested in HEK293 reporter line.
# Test: qHTS for Inhibitors of the Functional Ribonucleoprotein Complex (vRNP) of Lassa (LASV) Arenavirus: LASV Primary Screen - GLuc reporter signal (AID 1347082); note: nearly all actives have a fitted effect of over 60% in size
# Conditions: LASV minigenome vRNP, Gaussia luciferase reporter; series mostly up to 57.5 µM; activity change, negative = inhibition: at the top concentration
# % is set by controls: 0 for no effect and ±100 for the full control effect.
Structure (SMILES),"activity change, negative = inhibition [%]",Potency
CC(=O)O[C@@]12CO[C@@H]1C[C@H](O)[C@@]1(C)C(=O)[C@H](O)C3=C(C)[C@@H](OC(=O)[C@H](O)[C@@H](NC(=O)OC(C)(C)C)c4ccccc4)C[C@@](O)([C@@H](OC(=O)c4ccccc4)[C@H]21)C3(C)C,-22.7,–
Cc1ccc(O)c([C@H](CCN(C(C)C)C(C)C)c2ccccc2)c1,10.5,–
COc1cc2c(c(OC)c1OC)-c1ccc(OC)c(=O)cc1[C@@H](NC(C)=O)CC2,–,inactive
COc1cc2ncnc(Nc3ccc(F)c(Cl)c3)c2cc1OCCCN1CCOCC1,-19,–
COC(=O)Nc1nc2ccc(C(=O)c3cccs3)cc2[nH]1,-58.8,–
CC(C)Oc1ccc2c(=O)c(-c3ccccc3)coc2c1,–,inactive
CCCN[C@H]1CCc2nc(N)sc2C1,–,inactive
CN(C)C(=O)C(CCN1CCC(O)(c2ccc(Cl)cc2)CC1)(c1ccccc1)c1ccccc1,–,inactive
C[n+]1ccccc1/C=N/O,-31.8,–
Cc1ccnc2c1NC(=O)c1cccnc1N2C1CC1,–,inactive
COc1ccc(OC)c(C(O)CNC(=O)CN)c1 (configuration not stated),-0.516,–
O=C1NC(c2ccccc2)(c2ccccc2)C(=O)N1COP(=O)(O)O,-3.94,–
O=C(OC1C[C@H]2CC[C@@H](C1)[N+]21CCCC1)C(O)(c1ccccc1)c1ccccc1 (some centres not stated),46.7,–
CCCCc1oc2ccc(NS(C)(=O)=O)cc2c1C(=O)c1ccc(OCCCN(CCCC)CCCC)cc1,-16.7,–
O=c1[nH]cc(F)c(=O)[nH]1,–,inactive
O=C1OCCN1/N=C/c1ccc([N+](=O)[O-])o1,-19.8,–
CCn1cc(C(=O)O)c(=O)c2cc(F)c(N3CCNCC3)cc21,–,inactive

# From PubChem BioAssay (NCATS)
